Results published in the supplement of paper PMC10646978.
± gives the standard deviation.

How the values were obtained:
Settings in all cases: modulator concentration 10 µM
[1] = system: RAW-Dual (murine macrophage reporter line); test: NF-kB reporter (SEAP) activity fold change vs agonist alone; higher = enhanced NF-kB activity
How it was run: (§1)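 Overnight stimulation with a PRR agonist followed pre-incubation for 1 hour at 37 °C with compound at 10 μM final. This was done in RAW-Dual murine macrophage reporter cells seeded at 50 000 per well in 384-well plates. NF-κB (SEAP, QUANTI-Blue absorbance at 620 nm) and IRF (Lucia luciferase, QUANTI-Luc luminescence) were read from the supernatant. Each reporter's fold change relative to the mean agonist-only control on the same plate was averaged over replicate plates.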

[2] = system: RAW-Dual (murine macrophage reporter line); test: IRF reporter (Lucia luciferase) activity fold change vs agonist alone; higher = enhanced IRF activity
How it was run: as §1

[3] = system: RAW-Dual (murine macrophage reporter line); test: viability score (confluency relative to resting cells, overnight) (fraction); higher = more viable, active = viable (0.7 or more)
How it was run: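 Confluency was the readout: RAW-Dual macrophages were imaged with IncuCyte after an overnight exposure to compound at 10 μM final. IncuCyte software produced two masks over all imaged wells. The viability score expresses confluency against resting cells, and both masks had to exceed 70% of resting cells for a compound to meet the cutoff.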

[4] = agonist: CpG ODN 1826 0.5 ug/mL

Row | Structure (SMILES) | NF-kB reporter [1, 4] | NF-kB reporter ([1]; agonist: LPS 0.1 ug/mL) | NF-kB reporter ([1]; agonist: MPLA […]) | IRF reporter ([2]; agonist: 3'3'-cGAMP 10 ug/mL) | IRF reporter ([2]; agonist: LPS 0.1 ug/mL) | IRF reporter ([2]; agonist: MPLA […]) | viability score [3]
1 | CCC(=O)CC(O)(c1ccccc1)C(F)(F)F (centres undefined) | 1.04 ± 0.099 | 0.955 ± 0.19 | 1.02 ± 0.049 | 1.01 ± 0.14 | 0.953 ± 0.061 | 1.01 ± 0.11 | 0.996 (active)
2 | C#Cc1cccc(Nc2ncnc3cc(OCCOC)c(OCCOC)cc23)c1.Cl | 0.511 ± 0.11 | 0.348 ± 0.047 | 0.233 ± 0.014 | 0.292 ± 0.03 | 0.143 ± 0.039 | 0.0986 ± 0.027 | 0.853 (active)
3 | CC(=O)c1cc2c(o1)C(=O)c1ccccc1C2=O | 1.19 ± 0.28 | 1.36 ± 0.068 | 1.31 ± 0.1 | 0.995 ± 0.035 | 1.12 ± 0.16 | 1.18 ± 0.27 | 0.995 (active)
4 | Cc1cc(CCNC(=O)c2nc3ccccc3s2)nn1C | 1.1 ± 0.062 | 0.978 ± 0.12 | 0.978 ± 0.053 | 0.953 ± 0.052 | 1.02 ± 0.048 | 0.943 ± 0.29 | 1 (active)
5 | O=C(/C=C/C=C/c1ccc2c(c1)OCO2)N1CCCCC1 | 0.974 ± 0.093 | 1 ± 0.097 | 1.17 ± 0.062 | 0.842 ± 0.052 | 1.04 ± 0.16 | 1.07 ± 0.26 | 1.03 (active)
6 | CC(Oc1cccc(Cl)c1)C(=O)Nc1nncs1 (centres undefined) | 0.999 ± 0.082 | 0.972 ± 0.054 | 0.967 ± 0.058 | 0.947 ± 0.023 | 1.28 ± 0.18 | 1.05 ± 0.2 | 1.01 (active)
7 | CCOC(=O)CNS(=O)(=O)c1ccc([N+](=O)[O-])cc1 | 1.09 ± 0.093 | 1.05 ± 0.11 | 1.04 ± 0.061 | 0.997 ± 0.13 | 1.05 ± 0.044 | 1.09 ± 0.087 | 0.998 (active)
8 | O=C(O)c1coc(CNC(=O)c2cocc2C(=O)O)c1 | 1.04 ± 0.1 | 1.08 ± 0.08 | 0.902 ± 0.054 | 0.996 ± 0.027 | 1.51 ± 0.21 | 1.14 ± 0.072 | 1.01 (active)
9 | Cc1ccc(NC(=O)Nc2c(C)nc(N3CCN(C)CC3)nc2C)cc1F | 0.993 ± 0.049 | 1.03 ± 0.11 | 0.818 ± 0.037 | 0.925 ± 0.046 | 1.21 ± 0.083 | 1.17 ± 0.15 | 0.97 (active)
10 | Cc1cc(C)c2c(c1)[C@@H](N(Cc1cc(C(F)(F)F)cc(C(F)(F)F)c1)c1nnn(C)n1)CCCN2C[C@H]1CC[C@H](C(=O)O)CC1 | 0.717 ± 0.054 | 0.861 ± 0.097 | 1.08 ± 0.036 | 0.985 ± 0.058 | 0.955 ± 0.033 | 1.09 ± 0.14 | 1.01 (active)
11 | Cc1c(C)n2c3c(=O)n(Cc4ccccc4F)c(=O)n(C)c3nc2n1CCCN1CCOCC1 | 0.843 ± 0.062 | 1.1 ± 0.087 | 0.958 ± 0.052 | 1.11 ± 0.089 | 1.06 ± 0.14 | 1.05 ± 0.37 | 1.01 (active)
12 | O=c1c(-c2ccc(O)cc2)coc2cc(O)cc(O)c12 | 1.54 ± 0.4 | 1.01 ± 0.26 | 1.2 ± 0.079 | 0.625 ± 0.02 | 0.76 ± 0.29 | 0.842 ± 0.1 | 0.945 (active)
13 | CCC(=O)Nc1ccc(S(=O)(=O)NCC2CCN(Cc3ccccc3)CC2)c(C)c1 | 0.787 ± 0.038 | 0.961 ± 0.076 | 1.08 ± 0.058 | 1.14 ± 0.053 | 1.37 ± 0.23 | 1.49 ± 0.43 | 0.967 (active)
14 | O=C1CCc2cc(OCCCCc3nnnn3C3CCCCC3)ccc2N1 | 1.52 ± 0.27 | 1.24 ± 0.38 | 1.18 ± 0.2 | 1.01 ± 0.043 | 1.32 ± 0.2 | 1.32 ± 0.12 | 0.991 (active)
15 | O=C(O)c1nn(-c2ccccc2)c(=O)c2ccccc12 | 1.12 ± 0.13 | 1.1 ± 0.099 | 1.03 ± 0.027 | 0.955 ± 0.034 | 0.953 ± 0.086 | 0.953 ± 0.26 | 1 (active)
16 | CC(=C(C#N)C(=O)NCc1ccccc1)N(C)C | 0.808 ± 0.077 | 0.883 ± 0.1 | 1.08 ± 0.11 | 0.966 ± 0.045 | 1.22 ± 0.1 | 1.26 ± 0.17 | 1.02 (active)
17 | O=C(C=Cc1ccccc1)c1ccc(OC2OC(CO)C(O)C(O)C2O)cc1O (centres undefined) | 1.18 ± 0.068 | 1.03 ± 0.082 | 0.94 ± 0.07 | 1.02 ± 0.039 | 1.32 ± 0.087 | 1.2 ± 0.17 | 0.986 (active)
18 | Cc1ccc(Nc2nc(Cl)nc(Nc3ccc(C(C)C)cc3)n2)cc1 | 0.851 ± 0.067 | 1.06 ± 0.078 | 1.19 ± 0.13 | 0.828 ± 0.045 | 1.1 ± 0.19 | 1.33 ± 0.32 | 1.03 (active)
19 | CS(=O)(=O)N(CC(=O)N1CCCCCC1)c1ccc(Cl)c(C(F)(F)F)c1 | 0.958 ± 0.11 | 1.21 ± 0.081 | 0.958 ± 0.036 | 0.974 ± 0.12 | 1.13 ± 0.15 | 1.15 ± 0.24 | 1 (active)
20 | Clc1ccc(C2C=C(c3ccccc3)Nc3ncnn32)cc1 (centres undefined) | 1.08 ± 0.11 | 0.939 ± 0.091 | 0.986 ± 0.057 | 0.886 ± 0.17 | 1.1 ± 0.097 | 0.945 ± 0.062 | 1 (active)
21 | CN(C)CCOC1=Cc2ccccc2Sc2ccc(Cl)cc21 [Prestw-1368] | 0.965 ± 0.077 | 0.97 ± 0.094 | 1.11 ± 0.039 | 0.772 ± 0.031 | 0.895 ± 0.061 | 0.761 ± 0.099 | 0.994 (active)
22 | CCn1c(=O)c2c(nc(/C=C/c3ccc(OC)c(OC)c3)n2C)n(CC)c1=O | 1.56 ± 0.31 | 1.27 ± 0.33 | 1.14 ± 0.094 | 0.721 ± 0.044 | 1.21 ± 0.27 | 1.32 ± 0.26 | 0.986 (active)
23 | CCn1nc(C)c(S(=O)(=O)N2CC3CC2CS3)c1C (centres undefined) | 0.892 ± 0.039 | 0.936 ± 0.075 | 0.959 ± 0.051 | 1.04 ± 0.055 | 1.17 ± 0.23 | 1.29 ± 0.41 | 0.988 (active)
24 | COCc1cc(C)nc2sc(C(=O)c3cccc([N+](=O)[O-])c3)c(N)c12 | 0.804 ± 0.063 | 0.719 ± 0.034 | 0.78 ± 0.29 | 0.943 ± 0.043 | 1.36 ± 0.12 | 1.53 ± 0.14 | 1.01 (active)
25 | CC(C)C(=O)N1CCCc2ccc(NC(=O)COc3ccc4ccccc4c3)cc21 | 0.867 ± 0.07 | 1.44 ± 0.12 | 1.31 ± 0.071 | 0.771 ± 0.075 | 1.26 ± 0.092 | 1.54 ± 0.12 | 0.995 (active)
26 | CCCCOC(=O)C1=C(C)NC2=C(C(=O)CCC2)C1c1cccc(C(F)(F)F)c1 (centres undefined) | 0.981 ± 0.1 | 1.01 ± 0.057 | 0.939 ± 0.058 | 0.993 ± 0.025 | 1.56 ± 0.28 | 1.15 ± 0.17 | 1.01 (active)
27 | O=C(Cn1nc(S(=O)(=O)c2cccc(F)c2)ccc1=O)N1CCc2ccccc2C1 | 1.03 ± 0.097 | 1.07 ± 0.085 | 0.921 ± 0.053 | 1.02 ± 0.051 | 1.29 ± 0.1 | 1.14 ± 0.21 | 1 (active)
